# From PubChem
# ALDH1A1 block – blocks purified human ALDH1A1 activity; 220,000 tested, 7.3% active; Potency, µM (titrated, usually from 75.3 µM), inactives show top-dose activity, negative = inhibition, actives largely listed as inhibitors; Purified ALDH1A1, NADH fluorescence, propionaldehyde substrate; active = well fitted inhibition curve with a large enough effect, not every such curve was filed as active; inconclusive = small, poorly fitted or top-dose-only effect, or another doubt; inactive = no such curve, though single readings can be large or run the other way;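 note: plate controls were no enzyme wells and a reference inhibitor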
# KinaseGlo FLuc – counter-screen: inhibitors of Kinase-Glo firefly luciferase; Potency, µM (titrated, usually from 38.3 µM), inactives show at the top dose activity change, negative = inhibition, hits mostly inhibitors; Q27757; 200,000 tested, 0.28% active; Kinase-Glo luciferase, ATP luminescence, 8 min; note: % is set by controls: 0 for no effect and ±100 for the full control effect; nearly all actives have a fitted effect of over 60% in size
#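 Compound is pinned into ATP-containing buffer (10 uM ATP, imidazole pH 7.2, 7 mM MgCl2). Kinase-Glo luciferase reagent is then added. Light output is recorded following an 8-min room-temperature incubation.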
# HPGD block – blocks human HPGD enzyme activity | P15428 | 150,000 tested, 4.3% active | purified HPGD, NADH fluorescence kinetic, PGE2 substrate | Potency, µM, inactives show at the top dose activity change, negative = inhibition, actives largely listed as inhibitors | AID 894; active = well fitted inhibition curve with a large enough effect, not every such curve was filed as active; inconclusive = small, poorly fitted or top-dose-only effect, or another doubt; inactive = no such curve, though single readings can be large or run the other way; note: % is set by controls: 0 for no effect and ±100 for the full control effect
# Target sequence (P15428 whole entry, looked up): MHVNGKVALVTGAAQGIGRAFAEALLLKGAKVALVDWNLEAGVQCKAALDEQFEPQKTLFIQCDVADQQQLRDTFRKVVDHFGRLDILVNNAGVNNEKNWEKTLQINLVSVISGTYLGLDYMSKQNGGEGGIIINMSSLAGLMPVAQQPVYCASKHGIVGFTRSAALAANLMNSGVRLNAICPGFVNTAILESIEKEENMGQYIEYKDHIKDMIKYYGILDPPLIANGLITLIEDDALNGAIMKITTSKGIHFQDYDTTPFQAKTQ
#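 20 nM HPGD preincubated 15 min at room temperature with compound in 50 mM Tris-HCl pH 8, 0.01% Tween 20. Started with 1 mM NAD+ and 30 uM prostaglandin E2; NADH fluorescence (360/450 nm) read 5 times over 30-s intervals, last minus first.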
# HTT ATP protect – Huntington cell model cytoprotection by ATP luminescence; PC12 HTT-Q103 induced, cytoprotection, ATP luminescence, 40 h; Potency, µM (top dose mostly 56.4 µM), inactives show cytoprotection (ATP increase), actives largely listed as activators; 230,000 tested, 0.14% active; AID 1471; note: % of control where 0% means no effect; nearly all actives have a fitted effect of over 45% in size
#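 Compounds added alongside 100 nM tebufenozide, which induces toxic Q103 huntingtin exon 1-GFP in stable PC12 cells; surviving cells quantified by luminescent ATP measurement. Medium: phenol red-free DMEM, 5% equine and 5% calf serum.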
# Lamin A splicing – modulators of lamin A splicing; HeLa LMNA splicing GFP/RFP minigene ratio, 48 h; Potency, µM (series often up to 46.1 µM), inactives show top-dose ratio change, negative = inhibition, most hits filed as inhibitors; 200,000 tested, 0.01% active; active = well fitted inhibition curve with a large enough effect in the signal ratio, with a control signal flat, not every such curve was filed as active; inconclusive = small, poorly fitted or top-dose-only effect, or effect the other way, or a change in a side signal; the % refers to the signal ratio; note: % is set by controls: 0 for no effect and ±100 for the full control effect
#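 S3 HeLa stable clones carrying a lamin A-EGFP splicing minigene plus DsRed2 were seeded at 600 cells/well in Opti-MEM with 2% FBS, pin-dosed and incubated 48 h at 37°C. Acumen cytometry (488 nm) gave the GFP/RFP total-intensity ratio.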
# HttQ103 aggreg – mutant huntingtin aggregation inhibition | PC12 HttQ103-GFP aggregates, Acumen cytometry, 40 h | Potency, µM (doses to about 46.1 µM), for the others: top-dose activity change, negative = inhibition, actives largely listed as inhibitors | 220,000 tested, 1.1% active; note: % is set by controls: 0 for no effect and ±100 for the full control effect; nearly all actives have a fitted effect of over 60% in size
#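 PC12 cells stably carrying ecdysone-inducible HTT exon 1 Q103–GFP were induced with tebufenozide (100 nM final) and treated with library compounds in titration. GFP aggregates in lysates were counted by laser scanning cytometry.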
# An asterisk follows results filed as active; u = inconclusive; x = not tested or not shown; [ ] = remark or other dose. Shown are actives, neighbours in structure and some others; about 9% of the full set was active somewhere. Unless noted, calls come from the whole dose curve; as a rule, active = well fitted curve in the direction sought with a large enough effect; inconclusive = small, poorly fitted or top-dose-only effect, or another doubt; inactive = no such curve, though single readings can be large; an effect the other way counts as inactive or inconclusive. Potency is the fitted concentration of half-maximal effect.
SMILES,ALDH1A1 block,KinaseGlo FLuc,HPGD block,HTT ATP protect,Lamin A splicing,HttQ103 aggreg
CCOc1ccc(/C=C(\C#N)C(=O)NCC2CCCO2)cc1OCC (configuration not stated),28µM*,1%,-24%,27%[10 µM],-28%,4%
CCC(=O)Nc1ccc2nc(SCC(=O)N3CCCC3)sc2c1,u,5%,16µM*,-1%[10 µM],-14%,2%
COC(=O)CSC(C(=O)Nc1ccc(C)c(C)c1)c1ccccc1 (configuration not stated),10µM*,2%,-23%,3%,0%,1%
Cc1ccc(-c2nc3ccccc3[nH]2)cc1NC(=O)c1ccc2c(c1)OCO2,5%,-1%,-11%,-28%,10%,18%
Cc1ccccc1NNC(N)=S,22µM*,-2%,x,17%[10 µM],-3%[46 µM],18%
Cc1cc(OCC(=O)N(Cc2ccco2)C2CCS(=O)(=O)C2)cc(C)c1Cl (configuration not stated),x,x,x,10%[10 µM],x,15%[9.22 µM]
Cc1ccc(S(=O)(=O)NCC(=O)N(CC(=O)NCC2CCCO2)Cc2ccco2)cc1 (configuration not stated),18µM*,0%,x,15%[10 µM],-1%[46 µM],7%[9.22 µM]
COc1ccc(CCNc2cc(N3CCN(C(=O)c4ccc(C)cc4)CC3)ccc2[N+](=O)[O-])cc1OC,8.9µM*,-2%,-13%,4%[10 µM],u,-10%
CC(C)(C)C1CCc2[nH]nc(C(=O)O)c2C1 (configuration not stated),-1%,-3%,-19%,3.5µM*,1%,-8%
CCCCC1(C)OC(=O)C(=Cc2ccc(N(CC)CC)cc2)C(=O)O1 (configuration not stated),0.4µM*,-8%,20µM*,-34%,2%,1%
CC1(C)Cc2c(sc3[nH]c(=S)n(Cc4ccco4)c(=O)c23)CO1,5µM*,-5%,22µM*,-35%,u,u
COc1ccc(Cl)cc1NC(=O)CN1C(=O)CCS(=O)(=O)c2ccccc21,4%,4%,-14%,2%[10 µM],-11%,1%
O=C(/C=C/c1ccccc1)c1ccc(O)cc1O,u,-21%,16µM*,-11%,x,x
Oc1ccc(/C=N/Nc2ccc(C(F)(F)F)cn2)cc1,-5%,-1%,x,8%[10 µM],x,6%
COC(=O)C1CSc2[nH]c(=O)sc2C1c1ccccc1 (configuration not stated),32µM*,-1%,-5%,5%,5%,12%
Cc1c(Cl)c([N+](=O)[O-])nn1CCCC(=O)Nc1sc2c(c1C(N)=O)CCC(C)C2 (configuration not stated),5%,5%,5µM*,-7%[10 µM],-9%,u
Cn1cc(CN2CCc3c([nH]c4ccccc34)C2C(C)(C)C)cn1 (configuration not stated),-3%,x,x,-7%[10 µM],x,6%[9.22 µM]
O=C(CSc1ccccc1)Nc1nnc(COc2ccc(Cl)cc2)s1,3.2µM*,3%,3.5µM*,10%[10 µM],5%,8%
CN(C)CCNC(=O)c1sc2cccc(F)c2c1Cl,14µM*,0%,x,-8%,u,-3%
Cc1cccc(N2C(=O)CC(N3CCN(Cc4ccc5c(c4)OCO5)CC3)C2=O)c1 (configuration not stated),22µM*,0%,-1%,-4%,0%,1%
CN(Cc1ccccc1)Cc1ccccc1,x,x,x,-1%,x,3%
O=C(NCc1ccco1)C(=S)N1CCCC1,0%,4%,x,u,16%[46 µM],u
COc1ccccc1C(=O)Nc1ccc(OCc2cc(=O)n3cccc(C)c3n2)cc1,x,x,x,x,4%[46 µM],x
O=C(CN1C(=O)c2ccccc2C1=O)Nc1ccccc1N1CCOCC1,-2%,x,x,0%[10 µM],2%[46 µM],9%[9.22 µM]
O=C1NN(c2ccc(Cl)c(Cl)c2)C(=O)/C1=C/c1cccc(OC(=O)c2cccs2)c1,u,-5%,10µM*,6%,1%,-3%
SMILES,ALDH1A1 block,KinaseGlo FLuc,HPGD block,HTT ATP protect,Lamin A splicing,HttQ103 aggreg
N#CC1=C(N)NC(=S)C(C(N)=O)C1c1ccc([N+](=O)[O-])cc1 (configuration not stated),-17%,-1%,x,-39%,x,u
O=C(Nc1nc2ccccc2s1)c1cnccn1,-10%,7.9µM*,-16%,-47%,5%,u
S=c1[nH]nc(-c2ccccn2)n1/N=C/c1ccccc1,-15%,1%,u,x,4%,-3%
Cc1cc2c(c(=O)o1)C1(C(=O)N(C)c3ccccc31)C(C#N)=C(N)O2 (configuration not stated),3%,-1%,-12%,0%[10 µM],-5%,-14%
CCC1C2CN(C(C)=O)CC=C2C(C#N)=C(N)C1(C#N)C#N (configuration not stated),u,-1%,-7%,8%,0%,-8%
O=[N+]([O-])c1ccc2c(c1)[nH]c(=S)n2-c1ccccc1,4µM*,0%,x,-37%,x,14%
CC(C)n1nnnc1SCC(=O)NCc1cccs1,u,2%,-16%,-6%[10 µM],-7%,-5%
COc1cccc(CCNc2ccc(N3C(=O)CC(C)C3=O)cc2[N+](=O)[O-])c1 (configuration not stated),-6%,-2%,x,-36%,x,-8%
O=C(CSc1nc2ccccc2c(=O)n1Cc1ccco1)c1ccc(F)cc1,11µM*,-3%,-30%,3%[10 µM],u,0%
O=C(NCc1ccc(F)cc1Cl)C1CCN(S(=O)(=O)N2CCC3(CC2)OCCO3)CC1,u,-2%,-21%,2%,8%,-2%
COc1cccc(-n2ccn(CC(=O)Nc3ccccc3F)c(=O)c2=O)c1,x,x,x,x,9%[46 µM],x
Cc1ccc(-n2c(SCn3nnc4ccccc4c3=O)nnc2-c2cccnc2)c(C)c1,22µM*,-5%,-21%,-9%,21%,-3%
CC(=O)c1cc(N2CCOCC2)ccc1[N+](=O)[O-],-5%,3%,x,-23%,x,3%
CCCCc1ccc(NC(=O)N[C@H](C(=O)O)C(C)C)cc1,-5%,-3%,-1%,6%[10 µM],-10%,-13%
CCOC(=O)c1c(-c2ccc(OC)cc2)csc1/N=C/C1C(=O)CCCC1=O,5µM*,-2%,x,-60%,14%[46 µM],u
CC1CCN(Cc2c(C#N)c3ccccc3n2C)CC1,32µM*,-2%,-2%,-7%,2%,-9%
CCn1c(C(=O)NCc2cccnc2)cc2sc(Cl)cc21,-4%,3%,16µM*,-12%[10 µM],-4%,-16%
CCC(=O)/C=C/C1C(C)=CCCC1(C)C (configuration not stated),13µM*,x,-7%,-1%,x,x
